# Assay results published in PubChem BioAssay (Tox21).
# Results filed as inconclusive are left out. Entries that show only a call come without a potency. Activity calls are given as the source filed them. Calls come from the whole dose curve; as a rule, active = well fitted cell-killing curve with a large enough effect in the repeat runs; inconclusive = weak or mixed curves, or effect the other way; inactive = flat fitted curve, though single readings scatter.
# Assay: qHTS assay to identify small molecule antagonists of the retinoid acid receptor (RAR) signaling pathway - cell viability counter screen (AID 1159551); note: nearly all actives have a fitted effect of over 35% in size
# Settings: C3RL4 cells viability, ATP luminescence (CellTiter-Glo), 6 h; series mostly up to 92.4 µM
# Excerpt: U.S. Tox21 Program National Center for Advancing Translational Sciences [NCATS] NIH Chemical Genomics Center [NCGC] U.S. Environmental Protection Agency [EPA] National Institutes of Environmental Health Sciences [NIEHS] National Toxicology Program [NTP] U.S. Food and Drug Administration [FDA] Tox21 Assay Overview: All-trans Retinoic acid (atRA) is the potent natural metabolite of retinol and plays an important role in normal embryonic development and maintenance of cellular phenotype in adult animals. atRA is the activating ligand for the retinoic acid receptors (RARs) which form heterodimers with retinoid X receptors (RXRs) on the retinoic acid response element (RARE). Through activation of the RAR/RXRs nuclear receptors, atRA regulates the transcription of a large number of protein-coding genes and regulatory RNAs. Intracellular levels of atRA are controlled by the retinol signaling pathway (RSP) that regulates the biosynthesis and catabolism of atRA to maintain physiological levels. Chemicals that interfere with the RSP can cause abnormal intracellular levels of atRA and therefore are potential developmental toxicants. To assess compounds for the potential adverse effect on embryonic development through interfering with retinol signaling, a cell-based RARE luciferase reporter gene assay was used. C3RL4 cell line (OARSA/CFSAN/FDA, Laurel, MD) was used to screen Tox21 10K compound library for identifying inhibitors of the RSP. Also cytotoxicity was assessed by determining the viability of cells based on the quantitation of ATP.
# Tox21 Assay Protocol Summary: C3RL4 cells were seeded at 1,000/well in 4 uL of assay medium into white solid 1,536-well tissue culture plates (Greiner Bio-One North America Inc. Monroe, NC) using a Multidrop Combi (Thermo Scientific, Waltham, MA) dispenser. After incubation at 37 C and 5% CO2 for an overnight, 23 nL of compounds dissolved in DMSO, positive control or DMSO only were transferred by a Pintool station (Kalypsys, San Diego, CA). One ul of 1 uM (final concentration) of Retinol was added right after the compound addition by using a Flying Reagent Dispenser (FRD) (Aurora Discovery, San Diego, CA). After 6 hr incubation at 37 C and 5% CO2, 5 uL of CellTiter-Glo reagent (Promega Corporation, Madison, WI) was added to each assay plate using an FRD. Luminescence was quantified on a ViewLux plate reader (PerkinElmer, Waltham, MA) after 30 min incubation at room temperature.
Compound,Potency,"activity change, negative = cytotoxicity"
CC(C)c1ccccc1C(C)C,inactive,–
CCOC(=O)CC(C)C,inactive,–
Oc1ccc2c(c1)OCO2,inactive,–
OCCC1CCCCN1 (stereo not given),inactive,–
CC(O)C1CCCCC1 (stereo not given),inactive,–
O=C(O)[C@@H]1[C@H]2C[C@H]3c4[nH]c5ccccc5c4CCN3C[C@@H]2CC[C@@H]1O,inactive,–
NCCCN(CCO)CCO,inactive,–
COc1ccc2[nH]c(S(=O)Cc3ncc(C)c(OC)c3C)nc2n1 (stereo not given),inactive,–
CC(CN)CCCN (stereo not given),inactive,–
CCCCCC(CO)CCC (stereo not given),inactive,–
O=c1c2ccccc2nnn1CCl,inactive,–
CCN(CC)CCOC(=O)C1(c2ccccc2)CCCC1,inactive,–
CC(C)(Oc1ccc(Cl)cc1)C(=O)OCCCOC(=O)C(C)(C)Oc1ccc(Cl)cc1,inactive,–
O=C(C(=O)c1ccc(Br)cc1)c1ccc(Br)cc1,–,1.34% [at 19 µM] (inactive)
CCOC(=O)C1=NN(c2ccccc2)C(=O)C1,inactive,–
CCOC(=O)CC(=O)c1cc(F)c(Cl)nc1Cl,inactive,–
Nc1ccc(C(=O)Nc2ccccc2N)cc1,inactive,–
CCCCOC(=O)c1ccccc1C(=O)OCC(CC)CCCC (stereo not given),inactive,–
CN1CCC(OC(c2ccccc2)c2ccccc2)CC1,inactive,–
Cc1ccc(C(C)c2ccc(C)c(C)c2)cc1C,inactive,–

Compound,Potency,"activity change, negative = cytotoxicity"
C=CC(=O)OCCOC(=O)CCC(=O)O,inactive,–
CC(C)CC=O,inactive,–
Cc1cc(NC(=O)C(=O)O)cc(C)c1Oc1ccc(O)c2c1CCC2,inactive,–
CCN(CC)C(C)CN1c2ccccc2Sc2ccccc21 (stereo not given),inactive,–
CCCC[C@H]1CN(CC2CCOCC2)C(=O)OC12CCN(C1(C)CCN(C(=O)c3c(C)ncnc3C)CC1)CC2,inactive,–
NC(N)=N/N=C/c1c(Cl)cccc1Cl,inactive,–
O=C1c2cccc(O)c2C(=O)c2c(O)cc(CO)cc21,inactive,–
CCCCCCOC(=O)CCC,inactive,–
N#CCc1cccc(C(F)(F)F)c1,inactive,–
O=S1(=O)N=C(O)c2ccccc21,inactive,–
CCOc1cc(OCC)c(C(=O)CCC(=O)O)cc1OCC,inactive,–
CCCCCCc1ccc(N)cc1,inactive,–
Cn1sccc1=O,inactive,–
Cn1c(N)nc2nc[nH]c2c1=O,inactive,–
CCOc1ccc(NC(=O)CC(C)=O)cc1,inactive,–
CC1=CC(=O)/C(=C(/C)O)C(=O)O1,inactive,–
Cc1cccc(C(C)(C)C)c1O,inactive,–
CCc1nn(C2CCCCC2)c2cc(C3(C#N)CCC(C(=O)O)CC3)ccc12 (stereo not given),inactive,–
COc1ccccc1OC(=O)Oc1ccccc1OC,inactive,–
OC(CCN1CCCCC1)(c1ccccc1)C1CCCCC1 (stereo not given),inactive,–
